Measured values taken from ChEMBL document CHEMBL4513216, “Probing the Open Global Health Chemical Diversity Library for Multistage-Active Starting Points for Next-Generation Antimalarials” (ACS Infect Dis, 2020).
Hit rate of the full screen: of about 69,000 compounds, about 8,600 (12%) showed an effect of 50% or more. This excerpt belongs to a sample that is enriched for strong results.

System: Plasmodium berghei
Assay: Screen against P. berghei liver stage (PbLuc), transformed with Luciferase, at 10uM
Format: functional, HepG2
Details: tested at 10 uM

SMILES | INHIBITION [%]
c1ccc(N2CCCC3(COCCN(c4nccs4)C3)C2)nc1 (centres undefined) | 68.5
CNC(=O)C1(N2CCC[C@H]2C(=O)NC2CCOCC2)CCOCC1 | 15.4
COCc1cnc2n1CCN(C(=O)C1=CCCCC1)C2C (centres undefined) | 14.2
Cc1nc(C)n(CC(=O)N2CCCC(c3nc(C)n4c(C)csc34)C2)n1 (centres undefined) | 8.12
CCCS(=O)(=O)N1C[C@@H]2C[C@H](C(=O)N(C)C)[C@H](C1)O2 | 49.7
CCCc1noc(CCC(=O)N2CCCC2c2ccc(OC)cc2)n1 (centres undefined) | 0.914
Cc1cc(C(=O)N2CCc3c(CN(C)C)nn(C)c3C2)[nH]n1 | 13.7
CC(C)CC(Cc1cccc(Br)c1)C(=O)O (centres undefined) | 65.4
CCn1cc(CNc2ccc(Br)c(OC)c2)cn1 | 32
COc1cc(-c2cccc3c2OC(CN)C3)cc(OC)c1OC (centres undefined) | 48
CC(C)c1nn(C)c(N(C)C)c1CNC1CCOc2c(F)cccc21 (centres undefined) | -12.5
O=C(C1CCOC1)N1CCc2ncnc(C3CC3)c2CC1 (centres undefined) | -13.4
CN(C)Cc1ccc(C2CCCCN2C(=O)c2cc(=O)[nH]c(=O)[nH]2)cc1 (centres undefined) | 16.7
Cc1nn(CC(O)CN2CCc3ccccc3C2)c(=O)c2ccccc12 (centres undefined) | 18.6
O=C([C@H]1C[C@H]2CN(c3ncc(F)cn3)C[C@@H]1O2)N1CCOCC1 | 17.7
CC(C)OCCCN(Cc1ccncc1)Cc1cc(F)cc(F)c1 | -26.2
CCn1nc(C)c(CN(CCOC)Cc2ccccn2)c1C | 4.12
COCCc1noc(CN(C)C2CCCN(c3cccnn3)C2)n1 (centres undefined) | 9.54
Cc1ccn2c(F)c(C(=O)N3CCC4(CCC(=O)N(C)C4)CC3)nc2c1 | 20.5
Cc1cc(CN2CC[C@H]3OCC[C@@]3(C(=O)NCc3ccco3)C2)no1 | -0.813
COc1cc(CNC(C)Cn2cccn2)cc2c1OCO2 (centres undefined) | 12.6
O=C(c1ccc(C2CCCN2C(=O)c2cscn2)s1)N1CCSCC1 (centres undefined) | -30.6

SMILES | INHIBITION [%]
c1cncc(CN(Cc2ccc(-n3ccnc3)cc2)CC2CCCO2)c1 (centres undefined) | 23.2
COc1ccc(-n2cc3nc(N)[nH]cc-3c2=O)cc1Cl | 43.3
Cc1nn(C)c(Cl)c1C1CCCN1C(=O)c1ccc[nH]1 (centres undefined) | 25.1
CCN(CCNC(=O)c1cccc(C)c1C)C1CC1 | -16
CCc1ccsc1C(=O)N1CCN(CC(N)=O)CC1 | -53.5
Cc1noc(C)c1-c1cccc(C2CCCNC2)n1 (centres undefined) | -57.4
CC(C)Oc1ncc(C(=O)N2CCc3ccc(O)cc3C2)cc1Cl | 77.1
COCC(=O)N1CCC(Nc2ccnc3ccc(Cl)cc23)CC1 | -56.3
Cc1ccc2c(c1)CCC2NCc1c(C)nn(CCO)c1C (centres undefined) | -40.4
COCCNc1ncc(-c2cccc(F)c2)c(-c2nccn2C)n1 | 25.8
COc1cccc(CC(=O)N2CCCC2c2nc(C)c(F)c(O)n2)c1 (centres undefined) | 3.91
CC(C)c1nccn1C1CCCN(C(=O)c2ccc3nncn3c2)C1 (centres undefined) | 36.1
Cc1nonc1C1CCCN1Cc1ccc(C(=O)Nc2nccs2)cc1 (centres undefined) | 56.6
Cc1nc(N2CCCOC(Cn3cccn3)C2)c2sccc2n1 (centres undefined) | 65.7
Cc1cccc(C)c1OC1CCN(Cc2ccn(C)c(=O)c2)CC1 | 58
CCNc1cc2c(nn1)CCN(C(=O)c1c(C)noc1C)C2 | 14.1
COCCOCC(=O)N1C[C@@H]2CC[C@H](Oc3ccccc3Cl)[C@@H]2C1 | 40
Cc1nn(C)c(N2CCOCC2)c1CNC(c1ccccc1)C1CC1 (centres undefined) | 14.6
CCn1[nH]c(C)c2c(C(F)(F)F)cc(=O)nc1-2 | 31.7
Cc1cccc(C(C)CNC(=O)N2CCOCC3(CCOCC3)C2)c1 (centres undefined) | -7.36
O=C(c1ccnc(NC2CC2)c1)N1CCCC1c1cccc(Br)c1 (centres undefined) | -96.5
Cc1ccsc1CN1CCn2c(COc3cccnc3)cnc2C1C (centres undefined) | 65.7

SMILES | INHIBITION [%]
O=C(NCC1CCC2(CC1)OCCO2)c1cccc(-n2cccn2)c1 | 30.2
COC(=O)c1ccc(C(=O)NCc2nn(C)c3c2COCC3)cc1 | 6
CCOc1ccc(N2CCCN=C2NC(=O)c2cccc(OC)c2)cc1 | 54.9
Cc1ccccc1CNc1ccc(S(N)(=O)=O)c(C(F)(F)F)c1 | 93.4
Cn1nc(C(=O)NC2(c3ccc(Cl)cc3)CCCC2)ccc1=O | 6.67
CC(=O)N1CCC2(CCCN(C(=O)c3ccccc3)C2)C1 (centres undefined) | 22.2
O=C(O)c1cc2c(nc1-c1ccsc1)CCN(C1CCOC1)CC2 (centres undefined) | 11.3
COCCNc1nc(C2CCCC2)nc2c1CCNCC2 | -39.9
c1cnc(N2CCO[C@H]3CN(CC4CC4)C[C@H]32)nc1 | 35.2
COCCNc1cc(C(=O)N2CCOCC2)nc(C)n1 | 8.24
Cn1cc(NS(=O)(=O)c2ccc(C(F)(F)F)cc2)ccc1=O | 60.5
CC(=O)N1CC(C(=O)Nc2cccc(OC(F)F)c2)C1 | 26
CC1CCCN(CC(=O)N2CCC(c3ncc4c(n3)CCNC4)CC2)C1 (centres undefined) | 25
CN(Cc1ccco1)C(=O)CN1CCCC1c1cccs1 (centres undefined) | 62.3
CC(=O)c1ccc(N2CCCC(CO)(Cc3ccccc3F)C2)nc1 (centres undefined) | 50.3
O=C(COC1CCCC1)NCCc1nc(-c2ccccn2)cs1 | 30.8
COc1cccc(CCN2C[C@H]3CCNCC[C@H]3S2(=O)=O)c1 | 24.6
COCCOc1ccc(F)cc1NCc1nc2ccccc2n1C | -3.12
CC(C)c1nc(CN(C)C(=O)[C@H](N)Cc2ccc(Cl)cc2)cs1 | 17.2
O=C(NCC1(CO)CC1)NC(c1nccs1)C1CC1 (centres undefined) | -10.8
